# According to PubChem BioAssay (NCATS):
# Several values for one entry are separate records, joined by “and”; a condition that tells them apart may be missing. Identical values can stand only once. Records with an inconclusive call do not appear. Entries that show only a call come without a potency. Activity calls are given as the source filed them. Unless noted, calls come from the whole dose curve; as a rule, active = well fitted curve in the direction sought with a large enough effect; inconclusive = small, poorly fitted or top-dose-only effect, or another doubt; inactive = no such curve, though single readings can be large; an effect the other way counts as inactive or inconclusive.
# Experiments:
# [1] = tested on: Zika virus NS2B-NS3 protease (linked construct); experiment: Primary screen NINDS Rhodamine qHTS for Zika virus inhibitors (AID 1347160); note: nearly all actives have a fitted effect of over 55% in size; note: potency is the fitted concentration of half-maximal effect
# Summary of the method: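 Purified NS2B-NS3 protease with the NS2B hydrophilic domain joined by a flexible linker (25 nM) in 10 mM Tris-HCl pH 8.0, 0.01% Tween 20, preincubated 15 min at RT with compound; Rhodamine110 peptide substrate 1.5 µM; fluorescence change over 15 min; 4-parameter Hill fit.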
# [2] = OV-KATE Cancer Cell Toxicity qHTS against the NCATS CANVASS Library (AID 1347345); note: potency is the fitted concentration of half-maximal effect
# Summary of the method: (§1)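 Viability was assessed by adding CellTiter-Glo reagent to treated cultures and reading luminescence after 15min at room temperature. Treatment lasted 72 h at 37 degrees C/5% CO2, using an 11-point series on 1000 cells/well.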
# [3] = HPAF-II Cancer Cell Toxicity qHTS against the NCATS CANVASS Library (AID 1347346); note: nearly all actives have a fitted effect of over 55% in size; note: potency is the fitted concentration of half-maximal effect
# Summary of the method: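 HPAF-II cells at 1000 cells/well were treated with an 11-point concentration series for 72 hours at 37 degrees C. Viability read by CellTiter-Glo luminescence.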
# [4] = UWB1.289 Cancer Cell Toxicity qHTS against the NCATS CANVASS Library (AID 1347347); note: nearly all actives have a fitted effect of over 60% in size; note: potency is the fitted concentration of half-maximal effect
# Summary of the method: as §1
# [5] = OV-SAHO Cancer Cell Toxicity qHTS against the NCATS CANVASS Library (AID 1347348); note: nearly all actives have a fitted effect of over 55% in size; note: potency is the fitted concentration of half-maximal effect
# Summary of the method: as §1
# [6] = Panc-1005 Cancer Cell Toxicity qHTS against the NCATS CANVASS Library (AID 1347349); note: nearly all actives have a fitted effect of over 60% in size; note: potency is the fitted concentration of half-maximal effect
# Summary of the method: as §1
# [7] = SW1088 Cancer Cell Toxicity qHTS against the NCATS CANVASS Library (AID 1347350); note: nearly all actives have a fitted effect of over 75% in size; note: potency is the fitted concentration of half-maximal effect
# Summary of the method: as §1
# [8] = COV-362 Cancer Cell Toxicity qHTS against the NCATS CANVASS Library (AID 1347352); note: potency is the fitted concentration of half-maximal effect
# Summary of the method: (§2)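 Cells at 1000/well were given compound 4 h after plating in an 11-point series. Viability was read by CellTiter-Glo luminescence after 72 h at 37 degrees C.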
# [9] = A2780 Cisplatin Sensitive Ovarian Cancer Cell Toxicity qHTS against the NCATS CANVASS Library (AID 1347353); note: nearly all actives have a fitted effect of over 60% in size; note: potency is the fitted concentration of half-maximal effect
# Summary of the method: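 A2780 cells, 750/well, settled 4 h at 37 °C, then treated with an 11-point compound series for 72 h. Viability was read as ATPLite luminescence after 10 min at room temperature, with bortezomib as control.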
# [10] = UWB1.289-WTBRCA1 Cancer Cell Toxicity qHTS against the NCATS CANVASS Library (AID 1347354); note: potency is the fitted concentration of half-maximal effect
# Summary of the method: as §2
# [11] = HPAF-II 24hr Apoptosis Induction qHTS against the NCATS CANVASS Library (AID 1347356)
# Summary of the method: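 HPAF-II cells (500/well) exposed to compounds in 11-point series for 24 h at 37 degrees C; caspase-3/7 activity read by Caspase-Glo luminescence after 15 min at room temperature. Doxorubicin titration as control.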
# [12] = target: Cytochrome P450 2D6 (Homo sapiens) (UniProt P10635); experiment: qHTS Assay for Inhibitors and Substrates of Cytochrome P450 2D6 (AID 891); note: potency is the fitted concentration of half-maximal effect; nearly all actives have a fitted effect of over 60% in size
# Cytochrome P450 2D6 (Homo sapiens), sequence (P10635 whole entry, looked up): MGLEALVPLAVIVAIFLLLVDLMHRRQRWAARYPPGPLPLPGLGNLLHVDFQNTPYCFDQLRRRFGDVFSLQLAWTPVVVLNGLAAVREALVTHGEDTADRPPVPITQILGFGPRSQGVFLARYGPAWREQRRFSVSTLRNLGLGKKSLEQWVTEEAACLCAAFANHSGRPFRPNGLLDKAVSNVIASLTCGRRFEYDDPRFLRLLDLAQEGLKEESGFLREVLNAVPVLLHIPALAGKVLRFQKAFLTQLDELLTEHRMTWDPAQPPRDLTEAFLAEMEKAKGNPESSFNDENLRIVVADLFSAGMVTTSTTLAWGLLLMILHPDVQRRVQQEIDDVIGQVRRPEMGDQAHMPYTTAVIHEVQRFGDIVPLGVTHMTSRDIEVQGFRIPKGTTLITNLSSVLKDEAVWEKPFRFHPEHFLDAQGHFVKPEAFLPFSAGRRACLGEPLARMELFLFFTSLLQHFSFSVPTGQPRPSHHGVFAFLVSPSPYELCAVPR
# Summary of the method: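 Human CYP2D6 (5 nM) with 30 uM Luciferin-ME EGE (at Km) in 100 mM KPO4, compound preincubated 10 min, then NADPH regeneration system for 60 min at room temperature. Luciferin read by luminescence; normalized to 1.43 uM quinidine.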
# [13] = target: Cytochrome P450 3A4 (Homo sapiens) (UniProt P08684); experiment: qHTS Assay for Activators of Cytochrome P450 3A4 (AID 885); note: nearly all actives have a fitted effect of over 65% in size
# Cytochrome P450 3A4 (Homo sapiens), sequence (P08684 whole entry, looked up): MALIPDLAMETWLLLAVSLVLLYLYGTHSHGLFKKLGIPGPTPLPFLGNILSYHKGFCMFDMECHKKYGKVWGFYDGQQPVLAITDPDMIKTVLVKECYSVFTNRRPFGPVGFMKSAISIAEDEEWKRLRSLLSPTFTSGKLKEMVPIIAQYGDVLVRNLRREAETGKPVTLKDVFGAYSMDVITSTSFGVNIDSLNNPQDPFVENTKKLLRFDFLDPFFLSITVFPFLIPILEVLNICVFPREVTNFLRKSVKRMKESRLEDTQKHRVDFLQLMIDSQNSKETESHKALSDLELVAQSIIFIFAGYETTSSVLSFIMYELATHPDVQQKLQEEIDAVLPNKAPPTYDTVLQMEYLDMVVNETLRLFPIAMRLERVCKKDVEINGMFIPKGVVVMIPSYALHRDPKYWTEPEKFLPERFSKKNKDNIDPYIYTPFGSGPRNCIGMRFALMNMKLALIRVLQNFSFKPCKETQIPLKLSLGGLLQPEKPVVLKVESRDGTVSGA
# Summary of the method: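 Human CYP3A4 (20 nM) with Luciferin-PPXE at 25 uM (its KM) in 200 mM KPO4; 10 min compound preincubation, then NADPH regeneration and 60 min reaction at RT. Luciferin read by luminescence; normalized to 57 uM ketoconazole full inhibition.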
# [14] = qHTS Assay for Identification of Small Molecule Agonists for Thrombopoietin (TPO) Signaling Pathway (AID 917)
# Summary of the method: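 Murine Ba/F3 cells stably expressing human TPO receptor and a Glycoprotein IIb promoter–luciferase reporter were IL-3-starved overnight, then treated with compounds plus TPO (26 pM final, its EC50) for 24 hrs at 37 C; luminescence was read.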
# [15] = target: Cytochrome P450 2C9 (Homo sapiens) (UniProt P11712); experiment: qHTS Assay for Inhibitors and Substrates of Cytochrome P450 2C9 (AID 883); note: nearly all actives have a fitted effect of over 60% in size; note: potency is the fitted concentration of half-maximal effect
# Cytochrome P450 2C9 (Homo sapiens), sequence (P11712 whole entry, looked up): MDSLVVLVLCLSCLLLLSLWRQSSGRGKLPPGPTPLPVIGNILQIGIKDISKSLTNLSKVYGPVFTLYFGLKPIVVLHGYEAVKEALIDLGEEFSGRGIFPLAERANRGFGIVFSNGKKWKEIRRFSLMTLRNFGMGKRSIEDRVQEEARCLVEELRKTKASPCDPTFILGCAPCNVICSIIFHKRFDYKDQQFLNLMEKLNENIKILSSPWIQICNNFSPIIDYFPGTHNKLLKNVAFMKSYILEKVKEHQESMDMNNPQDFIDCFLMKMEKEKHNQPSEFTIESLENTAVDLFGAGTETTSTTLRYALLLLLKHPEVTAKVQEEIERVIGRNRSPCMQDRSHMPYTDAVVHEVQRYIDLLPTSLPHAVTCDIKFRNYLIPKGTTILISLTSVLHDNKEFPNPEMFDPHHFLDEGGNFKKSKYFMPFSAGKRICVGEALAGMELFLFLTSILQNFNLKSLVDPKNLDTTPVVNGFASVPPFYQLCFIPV
# Summary of the method: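 CYP2C9 deoxyluciferin hydroxylation, 37C, 60 min with NADPH regeneration; 10nM enzyme, 100uM Luciferin-H (KM). Glo detection reagent stopped reaction; luminescence normalized to sulphaphenazole (57uM) full inhibition.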
# [16] = target: Cytochrome P450 2C19 (Homo sapiens) (UniProt P33261); experiment: qHTS Assay for Inhibitors and Substrates of Cytochrome P450 2C19 (AID 899)
# Cytochrome P450 2C19 (Homo sapiens), sequence (P33261 whole entry, looked up): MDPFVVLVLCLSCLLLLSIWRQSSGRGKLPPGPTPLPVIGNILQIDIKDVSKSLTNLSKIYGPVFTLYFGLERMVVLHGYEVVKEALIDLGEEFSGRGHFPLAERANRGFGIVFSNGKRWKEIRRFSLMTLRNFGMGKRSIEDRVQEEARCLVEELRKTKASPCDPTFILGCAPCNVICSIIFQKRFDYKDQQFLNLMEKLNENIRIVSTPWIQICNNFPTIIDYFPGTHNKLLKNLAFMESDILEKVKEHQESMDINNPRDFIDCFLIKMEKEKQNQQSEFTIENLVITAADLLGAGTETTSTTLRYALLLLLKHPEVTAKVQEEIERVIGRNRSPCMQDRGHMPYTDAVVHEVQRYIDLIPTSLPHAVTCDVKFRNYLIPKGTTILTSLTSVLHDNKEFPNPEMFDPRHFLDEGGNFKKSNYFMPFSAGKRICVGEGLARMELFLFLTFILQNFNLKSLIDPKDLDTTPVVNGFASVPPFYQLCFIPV
# Summary of the method: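 In 50mM KPO4, the reaction held 5nM enzyme and KM-level (10uM) Luciferin-H EGE; it ran 60 min at 37C after NADPH regeneration and a 10 min compound preincubation. Luminescence values were scaled to 57uM ketoconazole as complete inhibition.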
# [17] = target: Cytochrome P450 3A4 (Homo sapiens) (UniProt P08684); experiment: qHTS Assay for Inhibitors and Substrates of Cytochrome P450 3A4 (AID 884); note: nearly all actives have a fitted effect of over 50% in size; note: potency is the fitted concentration of half-maximal effect
# Summary of the method: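 20 nM human CYP3A4 with 25 uM Luciferin-PPXE (at KM) in 200 mM KPO4, preincubated 10 min with compound; NADPH regeneration started a 60 min RT reaction. Luciferin detected by luminescence, normalized to 57 uM ketoconazole as full inhibition.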
# [18] = qHTS Assay for Identification of Small Molecule Antagonists for NFkB Signaling Pathway (AID 895; active = well fitted inhibition curve with a large enough effect in the signal ratio, with a control signal flat, not every such curve was filed as active; the % refers to the signal ratio)
# Summary of the method: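 NFkB-bla ME-180 cervical carcinoma cells with beta-lactamase reporter under NFkB response element; compounds added, then TNF alpha at 10 pM final (EC50), 5 h at 37 C. LiveBLAzer substrate 2 h, room temperature; emission 460/530 nm at 405 nm excitation.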
# [19] = target: Muscarinic acetylcholine receptor M1 (Rattus norvegicus) (UniProt P08482); experiment: qHTS Assay for Antagonists of Acetylcholine Muscarinic M1 Receptor: Kinetic Measurement of Intracellular Calcium Response (AID 943); note: series mostly up to about 35 µM; nearly all actives have a fitted effect of over 75% in size
# Muscarinic acetylcholine receptor M1 (Rattus norvegicus), sequence (P08482 whole entry, looked up): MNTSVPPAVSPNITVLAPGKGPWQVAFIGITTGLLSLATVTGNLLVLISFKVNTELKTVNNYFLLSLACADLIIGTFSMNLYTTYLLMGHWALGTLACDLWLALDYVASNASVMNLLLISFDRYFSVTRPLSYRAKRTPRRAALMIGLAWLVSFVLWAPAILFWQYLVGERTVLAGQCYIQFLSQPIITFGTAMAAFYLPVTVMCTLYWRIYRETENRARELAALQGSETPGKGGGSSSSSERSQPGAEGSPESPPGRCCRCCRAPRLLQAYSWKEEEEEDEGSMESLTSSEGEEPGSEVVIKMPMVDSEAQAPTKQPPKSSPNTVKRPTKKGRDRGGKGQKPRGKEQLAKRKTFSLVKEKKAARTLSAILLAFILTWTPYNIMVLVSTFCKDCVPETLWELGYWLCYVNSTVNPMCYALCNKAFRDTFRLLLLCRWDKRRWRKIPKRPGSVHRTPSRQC
# Summary of the method: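 CHO cells expressing rat M1 receptor, Fluo-4 loaded, preincubated 10 min with compound, then stimulated with EC80 carbachol (100 nM final). Kinetic calcium fluorescence over 4 min; response taken as peak over basal signal.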
# [20] = target: Muscarinic acetylcholine receptor M1 (Rattus norvegicus) (UniProt P08482); experiment: qHTS Assay for Antagonists of Acetylcholine Muscarinic M1 Receptor: Measurement of IP-One Response (AID 944); note: nearly all actives have a fitted effect of over 75% in size
# Summary of the method: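 CHO cells stably expressing rat M1, pretreated 10 min with compound, then stimulated 30 min with carbachol at EC80 (200 nM) in LiCl-containing buffer pH 7.4; IP1 accumulation read by HTRF competition (665/620 nm).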
smiles,measurement,setting,value
COc1ccc(C23Oc4cc(OC)cc(OC)c4[C@](O)([C@H](c4ccccc4)C2C(=O)NCCCCNC(=O)c2ccccc2)[C@@H]3O)cc1 (stereo not given in full),Potency,[1],49.3 µM (active)
same,Potency,[2],inactive
same,Potency,[3],inactive
same,Potency,[4],inactive
same,Potency,[5],inactive
same,Potency,[6],inactive
same,Potency,[7],inactive
same,Potency,[8],inactive
same,Potency,[9],inactive
same,Potency,[10],inactive
same,outcome,[11],inactive
CO[C@@H](/C=C/CC/C=C/C(=O)O)[C@@H](O)[C@H](C)/C=C(\C)[C@@H](O)[C@H](C)C(=O)CCCC1CC(=O)NC(=O)C1,Potency,[1],inactive
same,Potency,[2],inactive
same,Potency,[3],inactive
same,Potency,[4],inactive
same,Potency,[5],inactive
same,Potency,[6],inactive
same,Potency,[7],inactive
same,Potency,[8],inactive
same,Potency,[9],inactive
same,Potency,[10],inactive
same,outcome,[11],inactive
CN(C(=O)Cc1ccccc1)[C@H](CN1CCCC1)c1ccccc1,Potency,[12],3.16 µM (active)
Oc1ccc2c3c1O[C@H]1c4oc5ccccc5c4C[C@]4(O)[C@H](C2)N(CC2CC2)CC[C@@]314,Potency,[13],inactive
same,Potency,[12],1.26 µM (active)
same,outcome,[14],inactive
C[C@@H](N)Cn1ccc2cc(F)c(Cl)cc21,Potency,[15],3.98 µM (active)
same,Potency,[13],inactive
Cc1c(C(=O)c2ccc3ccccc3c2)c2cccc3c2n1[C@H](CN1CCOCC1)CO3,Potency,[15],inactive
CC(=O)N[C@H]1CCN2CCC[C@H]12,Potency,[1],inactive
same,Potency,[2],inactive
same,Potency,[3],inactive
same,Potency,[4],inactive
same,Potency,[5],inactive
same,Potency,[6],inactive
same,Potency,[7],inactive
same,Potency,[8],inactive
same,Potency,[9],inactive
same,Potency,[10],inactive
same,outcome,[11],inactive
CN(C)c1ccc(/C=C2\CCCN=C2c2cccnc2)cc1,Potency,[13],inactive
CCCCCCCCCOc1ccc2[nH]cc(CCN)c2c1,Potency,[13],inactive
NC(=NCc1ccc(Cl)cc1)SCCCc1cnc[nH]1,Potency,[13],inactive
CC(C)(C)NC[C@@H](O)COc1cccc2[nH]c(C#N)cc12,Potency,[13],inactive
O=C(O)c1ccccc1-c1c2cc(Br)c(=O)cc-2oc2[c]([Hg])c(O)c(Br)cc12,Potency,[15],0.631 µM (active)
same,Potency,[13],inactive
same,Potency,[16],3.16 µM (active)
COC(=O)C1=C2Nc3ccccc3[C@@]23CCN2CC(C(C)=O)C1C[C@H]23 (stereo not given in full),Potency,[1],55.3 µM (active)
same,Potency,[2],inactive
same,Potency,[3],9.43 µM (active)
same,Potency,[4],inactive
same,Potency,[5],inactive
same,Potency,[6],inactive
same,Potency,[7],inactive
same,Potency,[8],inactive
same,Potency,[9],inactive
same,Potency,[10],inactive
same,outcome,[11],inactive
CCN1C[C@]2(COC(=O)c3ccccc3N3C(=O)C[C@H](C)C3=O)CC[C@H](OC)[C@@]34[C@@H]5C[C@H]6[C@H](OC)[C@H]5[C@](O)(C[C@@H]6OC)[C@@](O)([C@@H](OC)[C@@H]23)[C@@H]14,Potency,[15],inactive
O=C(Cc1ccc(Cl)c(Cl)c1)N1CCCC[C@H]1CN1CCCC1,Potency,[17],7.94 µM (active)
same,Potency,[13],inactive
same,Potency,[12],7.94 µM (active) and 2.51 µM (active)
same,Potency,[16],6.31 µM (active)
same,outcome,[14],inactive
c1cncc(C2CCCCN2)c1 (stereo not given),Potency,[17],inactive
CNCCc1ccc(O)cc1,Potency,[1],inactive
same,Potency,[2],inactive
same,Potency,[3],inactive
same,Potency,[4],inactive
same,Potency,[5],inactive
same,Potency,[6],inactive
same,Potency,[7],inactive
same,Potency,[8],inactive
same,Potency,[9],inactive
same,Potency,[10],inactive
same,outcome,[11],inactive
CCC(=O)CCCCC[C@@H]1NC(=O)[C@H]2CCCCN2C(=O)[C@H]([C@@H](C)CC)NC(=O)[C@H](Cc2cn(OC)c3ccccc23)NC1=O,Potency,[1],13.9 µM (active)
same,Potency,[2],4.72 µM (active)
same,Potency,[3],0.841 µM (active)
same,Potency,[4],2.11 µM (active)
same,Potency,[5],3.75 µM (active)
same,Potency,[6],0.668 µM (active)
same,Potency,[7],2.66 µM (active)
same,Potency,[8],16.7 µM (active)
same,Potency,[9],1.05 µM (active)
same,Potency,[10],6.66 µM (active)
same,outcome,[11],inactive
NC[C@H](CP(=O)(O)O)c1ccc(Cl)cc1,Potency,[17],inactive
same,Potency,[18],inactive
same,outcome,[14],inactive
same,Potency,[19],inactive
same,Potency,[20],inactive
COc1ccc2[nH]cc(CCN(C)C)c2c1,Potency,[15],inactive
same,Potency,[18],inactive
same,outcome,[14],inactive
same,Potency,[19],inactive
same,Potency,[20],inactive
CC1=CC2CC[C@@H]3[C@@H](C)C[C@H](C)[C@@H](C1)N23 (stereo not given in full),Potency,[1],inactive
same,Potency,[2],inactive
same,Potency,[3],inactive
same,Potency,[4],inactive
same,Potency,[5],inactive
same,Potency,[6],inactive
same,Potency,[7],inactive
same,Potency,[8],inactive
same,Potency,[9],inactive
same,Potency,[10],inactive
same,outcome,[11],inactive
NC[C@H](CC(=O)O)c1ccc(Cl)cc1,Potency,[12],0.794 µM (active)
same,Potency,[16],2.51 µM (active)
